# Measured values from PubChem BioAssay AID1159580 (chemical genetic matrix, 2015).
# Several values for one entry are separate records, joined by “and”; a condition that tells them apart may be missing. Equal entries are not always repeated. Among all 5,500 compounds or so, about 2,000 (36%) were called active. Roughly 18% stayed inconclusive and do not appear here. No stated cut-off is given here; in the data, active means normalized growth mostly below about 0.91 (no sharp cut-off); inconclusive means no clear call, values can overlap the other calls; inactive means mostly above about 0.92. The list shows a part of the results.
# Experiment: chemical genetic growth profiling, strain panel (AID 1159580);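 further: tested at 20 µM; growth read once vehicle control cultures reached saturation at 30 °C; 1 = growth at the plate median or of vehicle wells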
# Settings: S. cerevisiae deletion strains, growth OD
smiles,measurement,setting,value
COc1ccc2c(c1)O[C@H]1c3ccc(OC)cc3OC[C@@H]21,normalized growth,"locus YAL021C, strain ccr4, stronger effect = lower value",1.03 (inactive)
same,normalized growth,"locus YAL026C, strain drs2, stronger effect = lower value",1.02 (inactive)
same,normalized growth,"locus YAL030W, strain snc1, stronger effect = lower value",1.02 (inactive)
same,normalized growth,"locus YBL061C, strain skt5, stronger effect = lower value",1.02 (inactive)
same,normalized growth,"locus YBR009C, strain hhf1, stronger effect = lower value",1 (inactive)
same,normalized growth,"locus YBR021W, strain FUR4, stronger effect = lower value",0.961 (inactive)
same,normalized growth,"locus YBR023C, strain chs3, stronger effect = lower value",1.02 (inactive)
same,normalized growth,"locus YBR171W, strain sec66, stronger effect = lower value",1.03 (inactive)
same,normalized growth,"locus YBR229C, strain ROT2, stronger effect = lower value",0.975 (inactive)
same,normalized growth,"locus YBR231C, strain swc5, stronger effect = lower value",1.01 (inactive)
same,normalized growth,"locus YBR279W, strain paf1, stronger effect = lower value",1.02 (inactive)
same,normalized growth,"locus YCL011C, strain gbp2, stronger effect = lower value",1.02 (inactive)
same,normalized growth,"locus YCL016C, strain dcc1, stronger effect = lower value",1.03 (inactive)
same,normalized growth,"locus YCL029C, strain bik1, stronger effect = lower value",0.99 (inactive)
same,normalized growth,"locus YCL069W, strain vba3, stronger effect = lower value",1.03 (inactive)
same,normalized growth,"locus YCR088W, strain abp1, stronger effect = lower value",1.02 (inactive)
same,normalized growth,"locus YDL005C, strain med2, stronger effect = lower value",1.02 (inactive)
same,normalized growth,"locus YDL035C, strain GPR1, stronger effect = lower value",0.945 (inactive)
same,normalized growth,"locus YDL040C, strain nat1, stronger effect = lower value",1.01 (inactive)
same,normalized growth,"locus YDL074C, strain BRE1, stronger effect = lower value",0.911 (inactive)
same,normalized growth,"locus YDL101C, strain DUN1, stronger effect = lower value",0.984 (inactive)
same,normalized growth,"locus YDL185W, strain tfp1, stronger effect = lower value",0.98 (inactive)
same,normalized growth,"locus YDL192W, strain arf1, stronger effect = lower value",0.897 (active)
same,normalized growth,"locus YDR001C, strain nth1, stronger effect = lower value",1.01 (inactive)
same,normalized growth,"locus YDR069C, strain doa4, stronger effect = lower value",1.01 (inactive)
same,normalized growth,"locus YDR101C, strain arx1, stronger effect = lower value",0.911 (active)
same,normalized growth,"locus YDR137W, strain rgp1, stronger effect = lower value",1.06 (inactive)
same,normalized growth,"locus YDR150W, strain NUM1, stronger effect = lower value",0.986 (inactive)
same,normalized growth,"locus YDR159W, strain sac3, stronger effect = lower value",1.05 (inactive)
same,normalized growth,"locus YDR162C, strain NBP2, stronger effect = lower value",0.937 (inactive)
same,normalized growth,"locus YDR195W, strain ref2",0.976 (inactive)
same,normalized growth,"locus YDR297W, strain sur2, stronger effect = lower value",1.03 (inactive)
same,normalized growth,"locus YDR318W, strain mcm21, stronger effect = lower value",0.87 (active)
same,normalized growth,"locus YDR334W, strain swr1, stronger effect = lower value",1.02 (inactive)
same,normalized growth,"locus YDR335W, strain msn5, stronger effect = lower value",1.03 (inactive)
same,normalized growth,"locus YDR388W, stronger effect = lower value",0.956 (inactive)
same,normalized growth,"locus YDR392W, strain spt3, stronger effect = lower value",1.03 (inactive)
same,normalized growth,"locus YDR502C, strain sam2, stronger effect = lower value",0.876 (active)
same,normalized growth,"locus YEL003W, strain gim4, stronger effect = lower value",1.02 (inactive)
same,normalized growth,"locus YEL037C, strain rad23, stronger effect = lower value",1.02 (inactive)
same,normalized growth,"locus YEL061C, strain CIN8 (second series), stronger effect = lower value",1.02 (inactive)
same,normalized growth,"locus YEL061C, strain CIN8, stronger effect = lower value",0.985 (inactive)
same,normalized growth,"locus YER015W, strain faa2, stronger effect = lower value",1.03 (inactive)
same,normalized growth,"locus YER016W, strain bim1, stronger effect = lower value",1.02 (inactive)
same,normalized growth,"locus YER110C, stronger effect = lower value",0.924 (inactive)
same,normalized growth,"locus YER111C, strain swi4, stronger effect = lower value",1.02 (inactive)
same,normalized growth,"locus YER155C, strain BEM2 (second series), stronger effect = lower value",1.04 (inactive)
same,normalized growth,"locus YER167W, strain BCK2, stronger effect = lower value",0.989 (inactive)
same,normalized growth,"locus YFR010W, strain ubp6, stronger effect = lower value",1.01 (inactive)
same,normalized growth,"locus YGL078C, strain dbp3, stronger effect = lower value",0.897 (active)
same,normalized growth,"locus YGL086W, strain mad1, stronger effect = lower value",0.882 (active)
same,normalized growth,"locus YGL167C, strain pmr1, stronger effect = lower value",1.02 (inactive)
same,normalized growth,"locus YGL173C, strain kem1, stronger effect = lower value",1.02 (inactive)
same,normalized growth,"locus YGL227W, strain vid30, stronger effect = lower value",1.02 (inactive)
same,normalized growth,"locus YGL240W, strain doc1, stronger effect = lower value",1.03 (inactive)
same,normalized growth,"locus YGL248W, strain PDE1, stronger effect = lower value",0.863 (active)
same,normalized growth,"locus YGL253W, strain hxk2, stronger effect = lower value",1.02 (inactive)
same,normalized growth,"locus YGR078C, strain PAC10, stronger effect = lower value",0.928 (inactive)
same,normalized growth,"locus YGR135W, strain pre9, stronger effect = lower value",0.84 (active)
same,normalized growth,"locus YGR252W, strain gcn5, stronger effect = lower value",0.669 (active)
same,normalized growth,"locus YHR013C, strain ard1, stronger effect = lower value",1.05 (inactive)
same,normalized growth,"locus YHR027C, strain rpn1, stronger effect = lower value",1.02 (inactive)
same,normalized growth,"locus YHR030C, strain SLT2, stronger effect = lower value",0.977 (inactive)
same,normalized growth,"locus YHR079C, strain IRE1 (second series), stronger effect = lower value",0.95 (inactive)
same,normalized growth,"locus YHR079C, strain IRE1, stronger effect = lower value",0.964 (inactive)
same,normalized growth,"locus YHR094C, strain hxt1, stronger effect = lower value",0.968 (inactive)
same,normalized growth,"locus YHR129C, strain ARP1, stronger effect = lower value",1 (inactive)
same,normalized growth,"locus YHR142W, strain chs7, stronger effect = lower value",1.02 (inactive)
same,normalized growth,"locus YHR200W, strain rpn10, stronger effect = lower value",0.944 (inactive)
same,normalized growth,"locus YIL066C, strain RNR3, stronger effect = lower value",0.977 (inactive)
same,normalized growth,"locus YIL073C, strain SPO22, stronger effect = lower value",0.961 (inactive)
same,normalized growth,"locus YIL125W, strain kgd1, stronger effect = lower value",0.973 (inactive)
same,normalized growth,"locus YIR030C, strain dcg1, stronger effect = lower value",0.927 (active)
same,normalized growth,"locus YJL092W, strain hpr5, stronger effect = lower value",1.02 (inactive)
same,normalized growth,"locus YJL095W, strain BCK1 (second series), stronger effect = lower value",1.01 (inactive)
same,normalized growth,"locus YJL095W, strain BCK1, stronger effect = lower value",0.684 (active) and 0.982 (inactive)
same,normalized growth,"locus YJL115W, strain asf1, stronger effect = lower value",1.03 (inactive)
same,normalized growth,"locus YJL129C, strain trk1, stronger effect = lower value",1.05 (inactive)
same,normalized growth,"locus YJL134W, strain LCB3, stronger effect = lower value",0.992 (inactive)
same,normalized growth,"locus YJL154C, strain vps35, stronger effect = lower value",1.02 (inactive)
same,normalized growth,"locus YJL164C, strain tpk1, stronger effect = lower value",1.02 (inactive)
same,normalized growth,"locus YJL166W, strain qcr8, stronger effect = lower value",1.02 (inactive)
same,normalized growth,"locus YJL168C, strain set2, stronger effect = lower value",0.955 (inactive)
same,normalized growth,"locus YJL187C, strain SWE1 (second series), stronger effect = lower value",0.96 (inactive)
same,normalized growth,"locus YJL187C, strain SWE1, stronger effect = lower value",1.02 (inactive)
same,normalized growth,"locus YJR066W, strain TOR1, stronger effect = lower value",0.927 (inactive)
